Shown are actives, neighbours in structure and some others; about 12% of the full set was active somewhere.
HP1b binding inh = HP1-beta chromodomain-methylated histone interaction inhibition; P83916; AlphaScreen HP1-beta / biotin-H3K9me3 peptide binding; Potency, µM (doses to about 114 µM), inactives show top-dose activity change, negative = inhibition, hits mostly inhibitors; actives 0.56% (n = 390,000); AID 540317; note: nearly all actives have a fitted effect of over 70% in size
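AlphaScreen: HP1-beta (50 nM) preformed 30 min with biotin-H3(1-18)K9me3 peptide (50 nM) in PBS pH 7.4, 0.01% Tween-20. Compound added for 30 min at RT, then streptavidin donor/nickel chelate acceptor beads (10 ug/mL) for 30 min.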
BAZ2B inh = blocks human BAZ2B; Q9UIF8; AlphaScreen BAZ2B-H3K14Ac peptide displacement; Potency, µM (highest dose often 114 µM), for the others: at the top dose activity change, negative = inhibition, usual class: inhibitors; actives 4.4% (n = 360,000); note: % is set by controls: 0 for no effect and ±100 for the full control effect; nearly all actives have a fitted effect of over 60% in size
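In this displacement format the biotinylated H3(5-23) peptide acetylated at Lys14 serves as ligand at 50 nM, with BAZ2B at 50 nM in PBS pH 7.4 containing 0.01% Tween-20. Donor and acceptor beads are 10 ug/mL final.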
JMJD2A Tudor = inhibitors of human JMJD2A Tudor domain; O75164; AlphaScreen JMJD2A-Tudor / H3K4me3 peptide binding; Potency, µM (doses to about 114 µM), for the others: at the top dose activity change, negative = inhibition, most hits filed as inhibitors; actives 4.4% (n = 390,000); note: % is set by controls: 0 for no effect and ±100 for the full control effect; nearly all actives have a fitted effect of over 50% in size
Sfp inh = Sfp phosphopantetheinyl transferase inhibition. Q9F4F7. Biochemical Sfp PPTase activity, qHTS. Potency, µM, for inactives: largest response in the series, negative = inhibition, most hits filed as inhibitors. actives 3.5% (n = 310,000);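 note: the enzyme is Sfp with the accession as filed and its product quenches rhodamine fluorescence; 0% = enzyme reaction without inhibitor and -100% = no enzyme wells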
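Fluorescence-quenching assay with 15 nM Sfp, 5 uM rhodamine-CoA and 12.5 uM BHQ-2-labelled ybbR peptide in pH 7.6 Hepes/MgCl2 buffer. Enzyme was pre-incubated with compound for 15 min at room temperature. Rate was taken from the 30-min fluorescence change (525/598 nm).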
PLK1 PBD block = PLK1 (human) polo-box domain binding inhibition | P53350 | Plk1 PBD binding of FITC phosphopeptide, fluorescence polarization | Potency, µM, without a hit: max response, negative = inhibition, hits mostly inhibitors | actives 2.8% (n = 360,000) | AID 720504; note: series mostly up to about 57 µM; % is set by controls: 0 for no effect and ±100 for the full control effect; nearly all actives have a fitted effect of over 65% in size
G9a block = inhibitors of human histone lysine methyltransferase G9a; Q96KQ7; G9a H3K9 monomethylation, AlphaScreen, 2 h; Potency, µM (highest dose often 102 µM), for inactives: top-dose activity, negative = inhibition, usual class: inhibitors; actives 8.8% (n = 350,000); AID 504332; note: % is set by controls: 0 for no effect and ±100 for the full control effect; nearly all actives have a fitted effect of over 75% in size
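G9a (20 nM) was preincubated 15 min with compound, then reacted 2 h at room temperature with 500 nM biotin-H3K9 peptide and 20 µM SAM. Monomethyl-H3K9 detected by AlphaScreen using anti-H3K9me1 antibody.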
Starred values were filed as active, the others as inactive; ? = inconclusive; . = no result shown; ! = not confirmed by another sample; [ ] = dose if it differs, or a comment. Calls come from the whole dose curve; as a rule, active = well fitted curve in the direction sought with a large enough effect; inconclusive = small, poorly fitted or top-dose-only effect, or another doubt; inactive = no such curve, though single readings can be large; an effect the other way counts as inactive or inconclusive. Potency is the fitted concentration of half-maximal effect.

SMILES	HP1b binding inh	BAZ2B inh	JMJD2A Tudor	Sfp inh	PLK1 PBD block	G9a block
Oc1ccc(Cl)cc1CN1CCN(Cc2ccccc2)CC1	72.1%	?	-24.4%[57.1 µM]	-5.6%	-7.6%	?
COc1cc(Cc2ccc(N)c(OC)c2)ccc1N	-21.2%	?	?	7.3%	-2.9%	70.8µM*
FC(F)(F)c1ccccc1CN1CCN(Cc2ccccc2)CC1	?	50.1µM*	3.98µM*	?	-5.1%	3.16µM*
COc1cc(CN2CCc3nc(N4CCN(c5ccccn5)CC4)ncc3C2)cc(OC)c1OC	?	50.1µM*	79.4µM*	.	.	?
CCN1C[C@]2(C)CC[C@H](O)[C@@]34[C@@H]5C[C@@H]6[C@@H](OC)C[C@@](O)(C5[C@H]6O)[C@@H](C[C@@H]23)[C@@H]14	.	.	.	.	.	15.0%[12.7 µM]
O=CN1CCCCC1C1CC[C@H]2CCCCN2C1 (stereo not given in full)	.	.	.	-14.8%	.	.
Cc1c(F)c(F)c(COC(=O)C2C(/C=C(\Cl)C(F)(F)F)C2(C)C)c(F)c1F (stereo not given)	.	.	.	9.3%	.	.
COCCN(CCOC)C(=O)CCn1c(=O)oc2ccccc21	16.2%	-3.9%	?	-0.2%	-5.3%	?
COc1cc(CC(=O)OCC2=C[C@H]3[C@@H]4C(C)(C)[C@]4(OC(C)=O)[C@H](OC(=O)Cc4ccccc4)[C@@H](C)[C@]3(O)[C@@H]3C=C(C)C(=O)[C@@]3(O)C2)ccc1O	.	.	.	-2.1%	.	?
CC(CCC(=O)O)C1CCC2C3C(=O)CC4CC(=O)CC[C@@]4(C)C3CC(=O)[C@]12C (stereo not given in full)	.	.	.	7.6%	.	-6.0%[2.33 µM]
Cn1c(O)c(C(=O)c2ccccc2Cl)c(=O)n(C)c1=O	17.7%	.	89.1µM*	-23.8%	-5.8%	?
COC(=O)C(C)Oc1ccc(Cc2ncc(C(F)(F)F)cc2Cl)cc1 (stereo not given)	117.1%	80.2%	56.2%	5.4%	-6.7%	3.6%[2.33 µM]
COc1cc2c(cc1OC)-c1c(OC)c(OC)c(OC)c3ccnc(c13)C2=O	-1.3%	28.2µM*	?	15.2%	-18.5%	?
CN1C(=O)CCS(=O)(=O)[C@H]1c1ccc(Cl)cc1	.	.	.	3.1%	.	.
C/C=C1/C2C=C(C)CC1(N)c1ccc(=O)[nH]c1C2 (stereo not given)	.	.	.	6.9%	.	32.2%[59 µM]
CCOC(=O)c1c(C)n(Cc2ccc3c(c2)OCO3)c2ccc(O)cc12	-13.4%	?	-14.7%	-9.5%	-6.7%	?
CC(=O)Nc1nc(CCl)cs1	31.9%	-19.4%	-30.1%	-5.7%	-23.1%	20µM*
COc1ccc(/C=C2/C(=O)N(c3ccccc3)N=C2C)cc1	50.1µM*	.	20µM*	.	3.77µM*	.
O=c1[nH]c2ccccc2n1C1CCN(Cc2ccc(-c3[nH]c4cc5ncnc5cc4nc3-c3ccccc3)cc2)CC1	.	.	.	-13.6%	-1.9%	.
CN(C)C(=O)Oc1cccc([N+](C)(C)C)c1	50.6%	-17.4%	4.8%	6.7%	-1.0%	-8.3%[59 µM]
CC(C)C[C@H](NC(=O)[C@H](Cc1ccccc1)NC(=O)CNC(=O)[C@@H](COC(C)(C)C)NC(=O)[C@@H](N)Cc1ccc(O)cc1)C(=O)N[C@H](C(=O)O)[C@@H](C)OC(C)(C)C	.	.	.	14.6%	.	.
Cc1c(N=Cc2c(O)n(Cc3ccccc3)c(=O)[nH]c2=O)c(=O)n(-c2ccccc2)n1C	19.6%	-5.7%	3.4%	8.3%	-1.7%	-10.3%
CC(c1ccccc1)n1cncc1C(=O)N1CCCC1=O (stereo not given)	16.3%	?	?	17.4%	-2.9%	50.1µM*
O=c1c2ccc(Cl)cc2[nH]c(=S)n1-c1cccnc1	21.5%	-21.2%	17.8µM*	-1.6%	1.5%	20µM*
CCN1C(=O)NC(=O)/C(=C\c2cn(CC(=O)O)c3ccccc23)C1=O	.	-14.0%	.	2.4%	.	8.5%[2.33 µM]
COc1ccc(-n2nnnc2C(c2cccs2)N2CCC(n3c(=O)[nH]c4ccccc43)CC2)cc1 (stereo not given)	.	.	.	.	-4.4%	.
CCOC(=O)[C@]12Cc3cc(Cl)ccc3[C@H]1N(Cc1ccccc1)C(=O)c1cc(OC)ccc12	.	.	.	.	10.6µM*	.
CN1C(=O)NC(=O)/C(=C/c2ccc(C(=O)O)cc2)C1=O	43.1%	-16.7%	-11.0%[11.4 µM]	44.7µM*	11.9µM*	-42.0%
